Structures are written as SMILES. The whole screen tested about 320,000 compounds, of which about 9,100 (2.8%) were called active. Roughly 3% stayed inconclusive and do not appear here. The call rests on the fitted dose curve; in most records, active means well fitted activation curve with a large enough effect; inconclusive means small, poorly fitted or top-dose-only effect; inactive means no such curve, though single readings can be large or run the other way. The entries come from a sample that favours actives as a whole. A call without a number means that no potency is given here.
Potency means the concentration at half of the fitted maximal effect.

A short description of the test: qHTS Assay for Rab9 Promoter Activators. Further: nearly all actives have a fitted effect of over 60% in size. The conditions noted are these: Huh7 Rab9 promoter-luciferase reporter, luminescence, 24 h; series mostly up to 9.22 µM. In short, it runs like this: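 Measured in stably transfected Huh7 cells bearing a Rab9 promoter–luciferase construct: 24 h compound treatment at 37 °C, followed by luminescence detection.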
(In general: In qHTS, concentration-response curves come from the screen itself.)
Consider `COC(=O)c1ccc(N2CCOCC2)c(NC(=O)c2ccc3c(c2)OCCO3)c1`, for which the Potency entry was “inactive”. Consider `COc1ccc(CCNC(=O)COC(=O)c2cc(=O)c3ccccc3o2)cc1`, for which the Potency result is “inactive”. Turning to `O=C(CCN1C(=O)c2ccncc2C1=O)Nc1ccc2c(c1)OCCO2`, the Potency result was “inactive”. Turning to `COc1ccc2nc(NC(=O)c3ccc(Br)s3)sc2c1`, the Potency is 2240 nM (active). As for `O=C(CCc1ccccc1Cl)Nc1ccc(S(=O)(=O)Nc2nccs2)cc1`, the Potency result is “inactive”. With `COc1ccc(NS(=O)(=O)c2cccc(C(=O)NCCc3ccc(S(N)(=O)=O)cc3)c2)cc1`, the Potency entry is “inactive”. Regarding `COc1cccc(NC(=O)CSc2nnc(-c3cccnc3)o2)c1`, the Potency entry was “inactive”.

In the case of `CC(=O)Nc1ccc(S(=O)(=O)N2CCn3cccc3C2C)cc1` (configuration not stated), the Potency entry is “inactive”.

As to `Cc1cc2oc(C(=O)Nc3c(C)n(C)n(-c4ccccc4)c3=O)c(C)c2cc1Cl`, the Potency entry was “inactive”. `CC(=O)c1ccc(N2CCN(C(=O)c3ccc(Cl)c(S(=O)(=O)NC4CC4)c3)CC2)c(F)c1`: the Potency result was “inactive”. Turning to `COc1cccc(C(=O)NCCSc2ccc(Br)cc2)c1`, the Potency entry was “inactive”. For `Clc1ccc(-n2nnnc2-c2cnc(-c3ccccn3)nc2-c2cccs2)cc1`, the Potency result is “inactive”. Turning to `Cc1ccc(C)c(NC(=O)CN(C)C(=O)c2ccc3ncsc3c2)c1`, the Potency entry is “inactive”. The same measure for `CCc1ccc2oc(-c3ccc(N)cc3)nc2c1`: 501 nM (active); for `COc1ccc(S(=O)(=O)N2CCOCC2)cc1C(=O)Nc1nc2ccccc2s1`: “inactive”.

Regarding `O=C(CSC(=S)N1CCOCC1)c1ccccc1`, the Potency was 447 nM (active).

On to `CCN(CC)S(=O)(=O)c1ccc(OC)c(NC(=O)CCc2c(C)noc2C)c1`, for which the Potency result is “inactive”.

Regarding `CC(=O)Oc1ccc2c(c1)C(=O)c1ccccc1C2=O`, the Potency result is “inactive”. As for `CCOc1cc(/C=C/C(=O)OCC(=O)NCCN2C(=O)CSC2=O)ccc1OCC(C)C`, the entry is “inactive”; as for `O=C(/C=C/c1ccco1)NC(=S)Nc1ccccc1Br`, “inactive”; as for `COc1ccc(/C(O)=C2/C(=O)C(=O)N(c3nc(C)c(C)s3)C2c2ccco2)cc1` (configuration not stated), “inactive”. With `O=C1c2ccccc2C(=O)N1Cc1cc(-c2ccccc2Cl)no1`, the Potency entry is “inactive”. The same measure for `CCNC(=O)N1CCN(S(=O)(=O)c2ccc3c(c2)OCCCO3)CC1`: “inactive”. As for `CCCCc1ccc(NC(=S)N2CCCC(CO)C2)cc1` (configuration not stated), the Potency was 2820 nM (active).

On to `COc1ccc(C2/C(=C(/O)c3ccccc3)C(=O)C(=O)N2C)c(OC)c1` (configuration not stated), for which the Potency entry was “inactive”.

On to `Cc1ccc(-c2cc(C(=O)N/N=C/C=C/c3ccco3)c3ccccc3n2)cc1C`, for which the Potency entry is “inactive”. As to `Clc1ccc(Nc2nc(-c3cccs3)cs2)nc1`, the Potency is 3160 nM (active). In the case of `O=C(Nc1cccc(-c2nc3ncccc3o2)c1)c1ccco1`, the Potency entry is “inactive”. Consider `CC(=O)c1sc(NC(=O)c2ccc(C)cc2)nc1C`, for which the Potency is 1780 nM (active). `COC(=O)c1sc(NC(=O)c2csc3c2CCCC3)nc1C`: the Potency was 3980 nM (active). In the case of `CCN(C(=O)CSc1ncnc2c1cnn2-c1ccccc1)C1CCS(=O)(=O)C1` (configuration not stated), the Potency entry was “inactive”. For the compound `Cc1ccc(C(=O)OCC(=O)NCc2cc(C)c(O)c(C)c2)cc1S(=O)(=O)N1CCCCC1`, the Potency entry is “inactive”. As for `c1ccc(-n2ncc3c2ncn2c(C4CCCCC4)nnc32)cc1`, the figure is 3980 nM (active). Turning to `COc1ccc2nc(NC(=O)NC3CCCCC3)sc2c1`, the Potency is 2000 nM (active). Turning to `CC(NC(=O)Nc1ccc2c(c1)OCO2)c1ccncc1` (configuration not stated), the Potency result is “inactive”. For the compound `C/C(CC(=O)Nc1cccc(F)c1)=N\NC(=O)C(=O)NC1CCCCC1`, the Potency result is “inactive”. For the compound `Cc1cc(NC(=O)CSc2nc3c(cc2C#N)CCCCC3)no1`, the Potency was 2000 nM (active).

Take `Cc1ccc2sc(NNC(=O)c3ccc4c(c3)OCCO4)nc2c1C`: the Potency entry is “inactive”. On to `O=C(Nc1ccccc1N1CCN(c2ccccc2)CC1)c1cccc(F)c1`, for which the Potency result is “inactive”. As to `Cc1cccc(NC(=O)Nc2ccc(OCc3ccccc3)cc2)n1`, the Potency entry is “inactive”. The same measure for `CC(=O)c1c(C)[nH]c(C(=O)N2CCN(S(=O)(=O)c3ccc(F)c(F)c3)CC2)c1C`: “inactive”; for `O=C(c1ccc(F)cc1)n1cc(C(=S)N2CCOCC2)c2ccccc21`: “inactive”; for `COc1ccc(OCc2ccc(-c3nc4ccccc4c(=O)n3N)o2)cc1`: 1260 nM (active). Consider `COC(=O)[C@]1(C)CCC[C@@]2(C)C3CC[C@]4(OC(C)=O)C[C@@]3(CCC21)CC4=NO` (some centres not stated), for which the Potency entry was “inactive”. As for `CN1CCN(c2ccc(NC(=O)c3ccc4c(c3)OCCO4)cc2Cl)CC1`, the figure is 2000 nM (active). Turning to `O=C(Nc1ccon1)c1sc2ccccc2c1Cl`, the Potency is 3160 nM (active). As for `C=CCn1c(CCNC(=O)c2cccs2)n[nH]c1=S`, the Potency entry was “inactive”. Turning to `COc1ccccc1-c1nnc(SCC(=O)N2CC(C)CC(C)C2)o1` (configuration not stated), the Potency entry was “inactive”. The same measure for `O=C(CSC(=S)N1CCCCC1)c1c(F)cccc1F`: 1410 nM (active); for `COc1ccc(NC(=O)CC2SC(N3CCCCC3)=NC2=O)cc1OC` (configuration not stated): “inactive”; for `COCc1nnc(NC(=O)c2ccc3c(c2)OCO3)s1`: 2820 nM (active). Regarding `COc1ccc(S(=O)(=O)N2CCOCC2)cc1NC(=O)Cc1coc2cc(C)ccc12`, the Potency result is “inactive”. On to `O=C(NNc1ccccn1)c1ccc(Cl)nc1`, for which the Potency result is “inactive”. As for `CC1(C)NC(=O)N(CC(=O)N2CCN(S(=O)(=O)c3ccccc3F)CC2)C1=O`, the entry is “inactive”. Take `N#Cc1c(NC(=O)CCCl)sc2c1CCCCC2`: the Potency result is “inactive”.

Take `CCC(C)NC(=O)c1ccc(NC(=O)CC2SC(N3CCCCC3)=NC2=O)cc1` (configuration not stated): the Potency entry was “inactive”. As for `OCCC1CN(Cc2cccn2-c2nccs2)CCN1CCc1ccccc1` (configuration not stated), the entry is “inactive”. On to `C/C(=N\NC(=O)c1nc(C)cc(C)n1)c1ccccc1`, for which the Potency was 1780 nM (active). Consider `CN(C1CCS(=O)(=O)C1)S(=O)(=O)c1ccc2ccccc2c1` (configuration not stated), for which the Potency entry is “inactive”. On to `O=C(Nc1ccccc1F)c1ccc2c(c1)OCO2`, for which the Potency is 2820 nM (active). For the compound `Brc1ccc(-c2csc(N/N=C/c3ccc4c(c3)OCO4)n2)cc1`, the Potency result is “inactive”. For the compound `Cc1cc(C)c2nc(SCC(=O)N(C)C3CCS(=O)(=O)C3)cc(C)c2c1` (configuration not stated), the Potency entry was “inactive”. `COCCN(Cc1ccccc1)C(=O)Cc1ccc(S(=O)(=O)N2CCOCC2)s1`: the Potency entry was “inactive”. Regarding `CC(=O)Nc1ccc(NC(=O)COC(=O)c2ccccc2C(=O)c2ccccc2)cc1`, the Potency result was “inactive”. The same measure for `CCc1ccccc1OCC(=O)Nc1ccc(C)c(S(=O)(=O)N2CCCCCC2)c1`: “inactive”; for `CCN(CC)c1nc(-c2ccccc2)cc(C(F)(F)F)c1C#N`: “inactive”. As for `Cc1ccc(OS(=O)Nc2cccc3nccnc23)cc1` (configuration not stated), the Potency entry was “inactive”. As for `O=C(CC1SC(N2CCCC2)=NC1=O)Nc1ccc(C(=O)NCCc2ccc(F)cc2)cc1` (configuration not stated), the entry is “inactive”; as for `O=[N+]([O-])c1cc(S(=O)(=O)NCCc2ccccn2)ccc1Cl`, “inactive”; as for `CCOc1ccc(NC(=O)CN(C)C(=O)Cc2sc(C)nc2-c2ccc(F)cc2)cc1OCC`, “inactive”. `CC(=O)Nc1ccc(S(=O)(=O)N(C)c2nc3ccccc3nc2Cl)cc1`: the Potency entry was “inactive”. Take `O=C(c1ccco1)N1CCN(C(=O)c2cc(-c3ccccc3F)no2)CC1`: the Potency result is “inactive”. Consider `CCn1c(SCC(=O)Nc2ccc3c(c2)OCCO3)nnc1C(C)C`, for which the Potency entry was “inactive”.

As to `COc1ccc(CCC(=O)N2CCN(S(=O)(=O)c3ccc(OC)cc3)CC2)cc1`, the Potency result is “inactive”.

On to `O=c1oc2ccccc2cc1-c1csc(Nc2ccc(O)cc2)n1`, for which the Potency entry was “inactive”. `O=C(O)/C=C/c1ccc2c(c1)OCCO2`: the Potency result is “inactive”. As for `CCOC(=O)c1c(CNCc2ccccc2F)c2sc(C)cc2n1C`, the entry is “inactive”. As to `CCCCC[C@H]1CN(C2CCCCC2)C(=O)[C@@H]1CC(=O)NCc1ccc(OC)cc1`, the Potency result is “inactive”.

As to `COc1ccc(C(=O)Nc2ccc3c(c2)OCO3)cc1OC`, the Potency is 4470 nM (active). The same measure for `COc1ccc(C2=NN(c3nc4ccccc4s3)C(=O)C2)cc1`: “inactive”. With `COCCN1CCN(C(=O)c2cc(COc3ccc(F)cc3Cl)on2)CC1`, the Potency result was “inactive”. Take `CC(NC(=O)CSc1nc2c(cc1C#N)CN(C)CC2)c1ccccc1` (configuration not stated): the Potency result is “inactive”.

On to `Cc1ccc(C)c(NC(=O)CSc2nc3c(oc4ccccc43)c(=O)n2-c2ccccc2)c1`, for which the Potency result is “inactive”. Regarding `O=C(N/N=C/c1ccco1)c1ccc(C(=O)N/N=C/c2ccco2)o1`, the Potency entry was “inactive”. The same measure for `CCOC(=O)Cc1csc(SCC(=O)Nc2ccc(C)cc2F)n1`: “inactive”; for `COc1ccc2[nH]cc(CCN3C(=O)c4ccc(C(=O)O)cc4C3=O)c2c1`: 1000 nM (active); for `CC(OC(=O)/C=C/c1ccccc1)C(=O)NC1CCCCC1C` (configuration not stated): “inactive”. For the compound `CC(=O)c1c(C)[nH]c(C(=O)OCC(=O)Nc2c(C)cccc2C)c1C`, the Potency result is “inactive”. `CN(C)S(=O)(=O)c1cccc(NC(=S)N/N=C/C(=O)c2ccccc2)c1`: the Potency entry is “inactive”.

`O=C(Nc1ccc(NC(=O)c2cccs2)cc1)c1ccc2ccccc2c1`: the Potency entry was “inactive”. The same measure for `COc1cc([C@H](Cc2ccccc2)NC(C)=O)oc(=O)c1`: “inactive”; for `CC1CCCN(C(=O)c2cc(-c3ccco3)nc3ccccc23)C1` (configuration not stated): “inactive”. Take `COc1cc2ccccc2cc1C(=O)Nc1ccc(NC(=O)c2cccs2)cc1`: the Potency entry was “inactive”. As to `COC(=O)c1cn(CC(=O)NCc2cccs2)c2ccccc12`, the Potency is 3550 nM (active). As for `O=C(Nc1ccc(Br)cn1)C1CCN(S(=O)(=O)c2cccs2)CC1`, the Potency result is “inactive”.

As for `COC(=O)CSc1nc(C)c2ccc(OC)cc2n1`, the Potency entry is “inactive”. `COc1ccc([C@H]2CC(=O)C=C(c3ccc(C)cc3)C2)cc1`: the Potency entry was “inactive”. As for `CC(C)CNC(=O)CC(NCC(C)C)C(=O)O` (configuration not stated), the Potency entry was “inactive”. As for `CC(C)c1ccc(C(=O)NCCCc2ccccc2)cc1`, the figure is 3160 nM (active).

For the compound `CSCCC(NC(=O)c1ccccc1)C(=O)N1CCCCCCC1` (configuration not stated), the Potency result was “inactive”. For `CC(=O)Nc1cc2ccc(OC(C)=O)cc2oc1=O`, the Potency result is “inactive”. As to `Cc1ccc(CSc2ccc(S(=O)(=O)N3CCCCC3)cn2)cc1`, the Potency result was “inactive”. As for `COn1c(-c2ccc(Cl)cc2Cl)nc2ncccc21`, the entry is “inactive”; as for `O=C(Nc1ccccc1)c1ccc2c(c1)OCCCO2`, 562 nM (active); as for `C/C(=N\NC(=O)Cc1ccc(Cl)cc1)c1ccccn1`, “inactive”. As for `CC(=O)Nc1ccc(NC(=O)CSc2nnc(C3CC3)n2-c2ccccc2)cc1`, the Potency result is “inactive”. Consider `COc1ccc(C(=O)NCC(=O)N/N=C/c2cccnc2)cc1`, for which the Potency result was “inactive”.
